Compounds without any hit were thinned out: in the full panel of roughly 83,000, 20% have a hit.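 For each line, cells grew in 96-well plates with the test compound present at a single concentration for 48 hours.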 A number with no mark means an inactive call. The source made the active and inactive calls. How the source made its calls: active means growth percent below 10; inactive means the rest.
Tests used:
Assay in all cases: NCI-60 one-dose screen, 48 h (100 = growth as untreated, 0 = no growth, -100 = all killed)
Conditions in all cases: 10 µM unless noted
[1] = test system: NCI-H23 lung
[2] = test system: NCI-H226 lung
[3] = test system: NCI-H322M lung
[4] = test system: HOP-62 NSCLC
[5] = test system: NCI-H460 lung
[6] = test system: HOP-92 NSCLC
[7] = test system: NCI-H522 lung
[8] = test system: A549/ATCC NSCLC
[9] = test system: 786-0 renal
[10] = test system: COLO 205 colon
[11] = test system: DU-145 prostate
[12] = test system: K-562 leukemia
[13] = test system: MALME-3M melanoma
[14] = test system: MDA-MB-231 breast
[15] = test system: RXF 393 renal
[16] = test system: SF-268 CNS
[17] = test system: SF-295 CNS
[18] = test system: SF-539 CNS
[19] = test system: UACC-257 melanoma
[20] = test system: M14 melanoma

SMILES	growth [1]	growth [2]	growth [3]	growth [4]	growth [5]	growth [6]	growth [7]	growth [8]	growth [9]	growth [10]	growth [11]	growth [12]	growth [13]	growth [14]	growth [15]	growth [16]	growth [17]	growth [18]	growth [19]	growth [20]
CCOC(=O)c1c(CN2CCN(C)CC2)nc2ccc(Cl)cc2c1-c1ccccc1	74.7%	103%	108%	70.8%	59.5%	30.8%	65.8%	67.2%	57.5%	97%	85.7%	11.7%	38.6%	70.7%	42.9%	77.9%	28.8%	61.9%	-38% (active)	-24.5% (active)
COc1ccc(-n2nc(C)c3c(Nc4ccc(NC(=O)Nc5c(Cl)cccc5Cl)cc4)ncnc32)cc1	52.1%	37.2%	57.7%	50.3%	50.4%	43.9%	58%	44.6%	55.2%	70.1%	51.4%	79.1%	31.3%	30.6%	26.2%	59.4%	85.2%	30%	53%	82.2%
Cc1ccc2c(C(C[N+](=O)[O-])c3ccccc3F)c(-c3ccccc3)[nH]c2c1 (stereo not given)	56.9%	58.6%	68.5%	36.2%	20.9%	45.8%	-17.2% (active)	35.2%	56.7%	32.3%	66.2%	11.8%	46.1%	61.4%	63.6%	46.7%	17.6%	52.3%	46.9%	26.2%
C=CC(=O)Nc1cccc(-c2nc(SC)nc(Nc3cccc(OC)c3)c2C#N)c1	81%	70.9%	94.5%	85.5%	86%	29.5%	58.7%	57.3%	62.7%	93.3%	54.6%	54.6%	77.6%	71.4%	36.9%	57.1%	77.8%	71.3%	82.3%	60.6%
CC(=O)NCC1c2c(n(C)c3c(Cl)c(Cl)ccc23)C(=O)NC1(C)C (stereo not given)	90.3%	97.1%	91.9%	88.2%	96.6%	90.6%	92.8%	94.4%	100%	113%	108%	79.5%	108%	112%	90.5%	108%	89.5%	94.5%	103%	94.2%
C=C(C)[C@@H]1CC[C@]2(C(N)=O)CC[C@]3(C)[C@H](CC[C@@H]4[C@@]5(C)C/C(=C/c6ccco6)C(=O)C(C)(C)[C@@H]5CC[C@]43C)[C@@H]12	98%	95.8%	98.9%	98.5%	96%	103%	78.8%	86.6%	95.3%	113%	92.6%	80.1%	87%	94.5%	94.2%	90.9%	90.2%	98.6%	97.8%	85.1%
O=S(=O)(Nc1ccc(NS(=O)(=O)c2ccccc2)c(Cl)c1)c1ccccc1	103%	102%	115%	110%	102%	95.3%	77.7%	101%	103%	114%	109%	95.4%	103%	104%	108%	101%	94.6%	105%	103%	101%
C=C(C)C1CC(O)C2(C)CCCC3C2C1CC(C)C3(C)CC/C(C)=C/C(O)C1CCC(=O)c2c(OC)cc(OC)cc21 (stereo not given)	48.9%	71.2%	78.9%	46.7%	14.7%	58.5%	53.6%	30.8%	58%	40.8%	43.3%	22%	52%	48.6%	52.7%	44.5%	41.4%	50.8%	12.6%	72.7%

From PubChem BioAssay (NCI)
